PubChem BioAssay (NCATS)
Where “and” joins values, the source holds several entries; their conditions need not be identical. Equal values may be shown once. Results filed as inconclusive are left out. Calls of active or inactive are those of the source. The call rests on the fitted dose curve; in most records, active means well fitted inhibition curve with a large enough effect; inconclusive means small, poorly fitted or top-dose-only effect; inactive means flat fitted curve, though single readings scatter.

Assays:
KB-3-1 = assay: Cytotoxic Profiling of Annotated Libraries Using Quantitative High-Throughput Screening (AID 1296008); conditions: Five cell lines viability, CellTiter-Glo ATP luminescence, 48-72 h; max response: hits give low values
Procedure, shortened: (§1)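 Cytotoxicity was measured as CellTiter-Glo ATP luminescence, read after 10 min at room temperature. Compound treatment of the cells lasted 48 or 72 hr at 37 degrees Celsius in a qHTS format.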

NIH3T3 [1] = assay: as above; conditions: Five cell lines viability, CellTiter-Glo ATP luminescence, 48-72 h; max response: hits give low values
Procedure, shortened: as §1

HACAT = assay: qHTS assay to identify novel small-molecules to repurpose for Merkel cell carcinoma treatment (AID 1296009); conditions: MCC and control cell lines, CellTiter-Glo viability, 72 h; at 44.8 µM (top of the series) unless noted; further: potency means the concentration at half of the fitted maximal effect
Procedure, shortened: (§2)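 Cell viability, measured as CellTiter-Glo luminescence, was normalized between DMSO and no-cell wells. The cells had been exposed to 8- or 11-point compound dilutions for 72 hr at 37 degree celsius.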

HEK293T = assay: as above; conditions: MCC and control cell lines, CellTiter-Glo viability, 72 h; at 44.8 µM (top of the series) unless noted
Procedure, shortened: as §2

MCC-13 = assay: as above; conditions: MCC and control cell lines, CellTiter-Glo viability, 72 h; series mostly up to 46 µM
Procedure, shortened: as §2

MCC-26 = assay: as above; conditions: MCC and control cell lines, CellTiter-Glo viability, 72 h; series mostly up to 46 µM
Procedure, shortened: as §2

MKL-1 = assay: as above; conditions: MCC and control cell lines, CellTiter-Glo viability, 72 h; series mostly up to 46 µM
Procedure, shortened: as §2

MKL-2 = assay: as above; conditions: MCC and control cell lines, CellTiter-Glo viability, 72 h; series mostly up to 46 µM
Procedure, shortened: as §2

NIH3T3 [2] = assay: as above; conditions: MCC and control cell lines, CellTiter-Glo viability, 72 h; at 44.8 µM (top of the series) unless noted
Procedure, shortened: as §2

UISO = assay: as above; conditions: MCC and control cell lines, CellTiter-Glo viability, 72 h; series mostly up to 46 µM
Procedure, shortened: as §2
Further: nearly all actives have a fitted effect of over 60% in size.
On the % scale 0 is the no-effect control and ±100 the full control effect.

COC(=O)[C@H]1[C@H]2C[C@@H]3c4[nH]c5cc(OC)ccc5c4CCN3C[C@H]2C[C@@H](OC(=O)COc2ccc(OC)cc2)[C@@H]1OC
inactive: max response (KB-3-1) 0.718% | outcome (NIH3T3 [1]) | outcome (HACAT) | outcome (HEK293T) | Potency (MCC-13) | Potency (MCC-26) | Potency (MKL-1) | Potency (MKL-2) | outcome (NIH3T3 [2]) | Potency (UISO)

CC(C)(C)C(=O)C(Oc1ccc(Cl)cc1)n1ccnc1 (stereo not drawn)
active: Potency (UISO) 11.9 µM
inactive: max response (KB-3-1) -11% and -12.3% | max response (NIH3T3 [1]) -7.83% | outcome (NIH3T3 [1]) | outcome (HACAT) | outcome (HEK293T) | Potency (MCC-13) | Potency (MCC-26) | Potency (MKL-1) | Potency (MKL-2) | outcome (NIH3T3 [2])

CCC(=O)c1ccc(O)cc1
inactive: max response (KB-3-1) 5.91% | outcome (NIH3T3 [1]) | outcome (HACAT) | outcome (HEK293T) | Potency (MCC-13) | Potency (MCC-26) | Potency (MKL-1) | Potency (MKL-2) | outcome (NIH3T3 [2]) | Potency (UISO)

O=C(O)[C@@H]1CSCN1
inactive: max response (KB-3-1) 0.966% | outcome (NIH3T3 [1]) | outcome (HACAT) | outcome (HEK293T) | Potency (MCC-13) | Potency (MCC-26) | Potency (MKL-1) | Potency (MKL-2) | outcome (NIH3T3 [2]) | Potency (UISO)

NS(=O)(=O)c1cc2c(cc1C(F)(F)F)NC(Cc1ccccc1)NS2(=O)=O (stereo not drawn)
inactive: max response (KB-3-1) -0.539% | outcome (NIH3T3 [1]) | outcome (HACAT) | outcome (HEK293T) | Potency (MCC-13) | Potency (MCC-26) | Potency (MKL-1) | Potency (MKL-2) | outcome (NIH3T3 [2]) | Potency (UISO)

CC(=O)CCC(=O)O
inactive: max response (KB-3-1) 2.58% | outcome (NIH3T3 [1]) | outcome (HACAT) | outcome (HEK293T) | Potency (MCC-13) | Potency (MCC-26) | Potency (MKL-1) | Potency (MKL-2) | outcome (NIH3T3 [2]) | Potency (UISO)

CN1CCOC(c2ccccc2)c2ccccc2C1 (stereo not drawn)
inactive: max response (KB-3-1) -9.99% and 4.82% | max response (NIH3T3 [1]) 2.98% | outcome (NIH3T3 [1]) | outcome (HEK293T) | Potency (MCC-13) | Potency (MCC-26) | Potency (MKL-1) | Potency (MKL-2) | outcome (NIH3T3 [2]) | Potency (UISO)

Cn1cc[nH]c1=S
inactive: max response (KB-3-1) 10.2% | outcome (NIH3T3 [1]) | outcome (HACAT) | outcome (HEK293T) | Potency (MCC-13) | Potency (MCC-26) | Potency (MKL-1) | Potency (MKL-2) | outcome (NIH3T3 [2]) | Potency (UISO)

OCC(O)CN1CCN(c2ccccc2)CC1 (stereo not drawn)
inactive: max response (KB-3-1) -6.94% and 8% | max response (NIH3T3 [1]) -1.52% | outcome (NIH3T3 [1]) | outcome (HEK293T) | Potency (MCC-13) | Potency (MCC-26) | Potency (MKL-1) | Potency (MKL-2) | outcome (NIH3T3 [2]) | Potency (UISO)

O=C(Oc1ccccc1C(=O)O)c1ccccc1O
inactive: max response (KB-3-1) -14.6% | outcome (NIH3T3 [1]) | outcome (HACAT) | outcome (HEK293T) | Potency (MCC-13) | Potency (MCC-26) | Potency (MKL-1) | Potency (MKL-2) | outcome (NIH3T3 [2]) | Potency (UISO)

CN(N=O)C(=O)N[C@@H]1[C@@H](O)[C@H](O)[C@@H](CO)O[C@@H]1O
inactive: max response (KB-3-1) 28.6% | outcome (NIH3T3 [1]) | outcome (HACAT) | outcome (HEK293T) | Potency (MCC-13) | Potency (MCC-26) | Potency (MKL-1) | Potency (MKL-2) | outcome (NIH3T3 [2]) | Potency (UISO)

CC(C(O)c1ccc(O)cc1)N1CCC(Cc2ccccc2)CC1 (stereo not drawn)
inactive: max response (KB-3-1) -5.14% | outcome (KB-3-1) | max response (NIH3T3 [1]) -2.06% and 3.27% | outcome (HACAT) inactive [at 17.4 µM] | Potency (MCC-13) | Potency (MCC-26) | Potency (MKL-1) | Potency (MKL-2) | Potency (UISO)

Oc1cn2c(n1)Nc1ccc(Cl)c(Cl)c1C2
inactive: max response (KB-3-1) -2.96% and -14.6% | outcome (NIH3T3 [1]) | outcome (HACAT) inactive [at 17.4 µM] | outcome (HEK293T) inactive [at 17.4 µM] | Potency (MCC-13) | Potency (MCC-26) | Potency (MKL-1) | Potency (MKL-2) | outcome (NIH3T3 [2]) inactive [at 17.4 µM] | Potency (UISO)

COc1ccc(Cl)cc1C(=O)NCCc1ccc(S(=O)(=O)NC(=O)NC2CCCCC2)cc1
inactive: max response (KB-3-1) -9.53% | outcome (KB-3-1) | max response (NIH3T3 [1]) -5.68% and -4.29% | outcome (HEK293T) | Potency (MCC-13) | Potency (MCC-26) | Potency (MKL-1) | Potency (MKL-2) | Potency (UISO)

CNC(=O)Oc1ccc2c(c1)[C@]1(C)CCN(C)[C@@H]1N2C
inactive: max response (KB-3-1) -5.47% | outcome (KB-3-1) | max response (NIH3T3 [1]) -4.44% | outcome (NIH3T3 [1]) | outcome (HACAT) | outcome (HEK293T) | Potency (MCC-13) | Potency (MCC-26) | Potency (MKL-1) | Potency (MKL-2) | outcome (NIH3T3 [2]) | Potency (UISO)

CN1CCC[C@@H]1Cc1c[nH]c2ccc(CCS(=O)(=O)c3ccccc3)cc12
inactive: max response (KB-3-1) -5.28% | outcome (KB-3-1) | max response (NIH3T3 [1]) -4.41% | outcome (NIH3T3 [1]) | outcome (HACAT) | outcome (HEK293T) | Potency (MCC-13) | Potency (MCC-26) | Potency (MKL-1) | Potency (MKL-2) | outcome (NIH3T3 [2]) | Potency (UISO)

NC(CSCC(=O)O)C(=O)O (stereo not drawn)
inactive: max response (KB-3-1) -5.75% | outcome (NIH3T3 [1]) | outcome (HACAT) | outcome (HEK293T) | Potency (MCC-13) | Potency (MCC-26) | Potency (MKL-1) | Potency (MKL-2) | outcome (NIH3T3 [2]) | Potency (UISO)

CCCCC(CC)COC(=O)c1ccccc1O (stereo not drawn)
inactive: max response (KB-3-1) -6.97% | outcome (NIH3T3 [1]) | outcome (HACAT) | outcome (HEK293T) | Potency (MCC-13) | Potency (MCC-26) | Potency (MKL-1) | Potency (MKL-2) | outcome (NIH3T3 [2]) | Potency (UISO)
